{"source": "PubChem BioAssay (EPA / NIEHS)", "note": "Several values for one entry are separate records, joined by “and”; a condition that tells them apart may be missing. Identical values can stand only once. Some structures have more than one record in an assay (separate samples or runs), and their calls can disagree. Activity calls are given as the source filed them. Rule for the calls: active = hit-call score of the fitted dose curve at least 0.9, where 1 is the maximum; inactive = score below 0.9."}
{"read-out": "Collagen I, COL1A1 (gene 1277)", "assay": "BSK_MyoF_CollagenI: BioMAP Diversity Plus: MyoF Assay for Collagen I Biomarker Activity (AID 2284238)", "settings": "primary human lung fibroblasts", "summary_of_the_method": "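Lung fibroblasts (human primary) dosed, 24 h; Collagen I by ELISA; positive-direction fit vs DMSO control. Parallel SRB total-protein staining (0.1% SRB, 10% TCA fixation, 560 nm) flags overt cytotoxicity.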"}
{"smiles": "OCC(F)(F)C(F)(F)C(F)(F)C(F)(F)C(F)(F)C(F)(F)C(F)(F)C(F)(F)CO", "AC50": "40.4 µM (active)", "outcome": "inactive"}
{"smiles": "NC(=O)C(F)(F)C(F)(F)C(F)(F)C(F)F", "outcome": "inactive"}
{"smiles": "C=CC(=O)OCCC(F)(F)C(F)(F)C(F)(F)C(F)(F)F", "outcome": "inactive"}
{"smiles": "O=C(Cl)C(F)(F)C(F)(F)C(F)(F)C(F)(F)C(F)(F)C(F)(F)C(F)(F)F", "outcome": "inactive"}
{"smiles": "CCN(CCO)S(=O)(=O)C(F)(F)C(F)(F)C(F)(F)C(F)(F)C(F)(F)C(F)(F)C(F)(F)C(F)(F)F", "AC50": "19.9 µM (active) and 20.3 µM (active)"}
{"smiles": "FC(F)(F)C(F)(F)C(F)(F)C(F)(F)C(F)(F)C(F)(F)CC[Si](Cl)(Cl)Cl", "outcome": "inactive"}
{"smiles": "C=C(C)C(=O)OCC(F)(F)C(F)(F)C(F)(F)C(F)F", "outcome": "inactive"}
{"smiles": "OCC(F)(F)C(F)(F)C(F)(F)CO", "outcome": "inactive"}
{"smiles": "O=C(O)C(F)(F)OC(F)(F)C(F)(F)OC(F)(F)C(F)(F)OC(F)(F)F", "outcome": "inactive"}
{"smiles": "NC(=O)C(F)(F)C(F)(F)C(F)(F)C(F)(F)C(F)(F)C(F)(F)C(F)(F)F", "outcome": "inactive"}
{"smiles": "CO[Si](C)(CCC(F)(F)C(F)(F)C(F)(F)C(F)(F)C(F)(F)C(F)(F)F)OC", "outcome": "inactive"}
{"smiles": "O=S(=O)(O)CCC(F)(F)C(F)(F)C(F)(F)C(F)(F)F", "outcome": "inactive"}
{"read-out": "Collagen III, COL3A1 (gene 1281)", "assay": "BSK_MyoF_CollagenIII: BioMAP Diversity Plus: MyoF Assay for Collagen III Biomarker Activity (AID 2284239)", "settings": "primary human lung fibroblasts", "summary_of_the_method": "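ELISA read-out of collagen III from human lung fibroblasts after 24 h of chemical treatment. The DMSO control served as negative control and baseline, with values fitted in the positive direction.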"}
{"smiles": "O=S(=O)(O)CCC(F)(F)C(F)(F)C(F)(F)C(F)(F)C(F)(F)C(F)(F)C(F)(F)C(F)(F)F", "outcome": "inactive"}
{"smiles": "OCCCCC(F)(F)C(F)(F)C(F)(F)C(F)(F)F", "outcome": "inactive"}
{"smiles": "OC(O)C(F)(F)C(F)(F)F", "outcome": "inactive"}
{"smiles": "OCC(O)CC(F)(F)C(F)(F)C(F)(F)C(F)(F)F", "note": "(stereo not given)", "outcome": "inactive"}
{"smiles": "NC(=O)C(F)(F)C(F)(F)C(F)(F)F", "outcome": "inactive"}
{"smiles": "NC(O)(C(F)(F)F)C(F)(F)F", "outcome": "inactive"}
{"smiles": "NC(=O)C(F)(F)C(F)(F)C(F)(F)C(F)(F)C(N)=O", "outcome": "inactive"}
{"smiles": "OCCCC(F)(F)C(F)(F)C(F)(F)C(F)(F)C(F)(F)C(F)(F)C(F)(F)C(F)(F)F", "AC50": "13.5 µM (active) and 12.2 µM (active)"}
{"smiles": "NC(=O)C(F)(F)C(F)(F)C(F)(F)C(F)F", "outcome": "inactive"}
{"smiles": "OCC(F)(F)C(F)(F)C(F)(F)CO", "outcome": "inactive"}
{"smiles": "CO[Si](C)(CCC(F)(F)C(F)(F)C(F)(F)C(F)(F)C(F)(F)C(F)(F)F)OC", "outcome": "inactive"}
{"smiles": "O=S(=O)(O)CCC(F)(F)C(F)(F)C(F)(F)C(F)(F)F", "outcome": "inactive"}
